Hits are enriched below; roughly 3.7% of the tested compounds scored in any of these assays.
Bead autofluor: flagged as autofluorescent in microsphere protease counterscreen; fluorescence intensity (concentration not given with the values); compound autofluorescence counterscreen, microsphere flow cytometry; active compounds read high; 360,000 tested, 3.1% active; AID 624483; in the data active = fluorescence intensity above about 16000; inconclusive = no clear call, values can overlap the other calls
BoNT F protease: blocks Botulinum neurotoxin F light chain protease. Multiplex microsphere protease cleavage assay, flow cytometry. inhibition, % at 10 µM. 360,000 tested, 0.22% active. AID 588497; in the data active = inhibition above about 35%, passing the limit was not always enough; inconclusive = no clear call, values can overlap the other calls
BoNT-A LC inh2: BoNT A light chain protease inhibition; 360,000 tested, 0.17% active; AID 588499; multiplex microsphere protease substrate cleavage, flow cytometry; inhibition, % at 10 µM
BJeLR viability: kills HRASV12-expressing BJeLR cells | BJeLR (HRASV12) viability, CellTiter-Glo ATP luminescence, 48 h | 300,000 tested, 0.17% active | inhibition, % (no concentration beside the values); in the data active = inhibition above about 50%; inconclusive = no clear call, values can overlap the other calls
BH1578 lux ind: induces V. cholerae light production without autoinducers | activation, % at 18.7 µM | 350,000 tested, 0.16% active | V. cholerae BH1578 lux reporter, luminescence, 6 h; in the data active = activation mostly above about 9.7%, no sharp cut-off; inconclusive = no clear call, values can overlap the other calls; inactive = mostly below about 3.7%
Anthrax LF inh2: inhibitors of Bacillus anthracis lethal factor protease. inhibition, % at 10 µM. AID 588501. P15917. multiplex microsphere protease cleavage assay, LF. 360,000 tested, 0.12% active
Target sequence (P15917 whole entry, looked up): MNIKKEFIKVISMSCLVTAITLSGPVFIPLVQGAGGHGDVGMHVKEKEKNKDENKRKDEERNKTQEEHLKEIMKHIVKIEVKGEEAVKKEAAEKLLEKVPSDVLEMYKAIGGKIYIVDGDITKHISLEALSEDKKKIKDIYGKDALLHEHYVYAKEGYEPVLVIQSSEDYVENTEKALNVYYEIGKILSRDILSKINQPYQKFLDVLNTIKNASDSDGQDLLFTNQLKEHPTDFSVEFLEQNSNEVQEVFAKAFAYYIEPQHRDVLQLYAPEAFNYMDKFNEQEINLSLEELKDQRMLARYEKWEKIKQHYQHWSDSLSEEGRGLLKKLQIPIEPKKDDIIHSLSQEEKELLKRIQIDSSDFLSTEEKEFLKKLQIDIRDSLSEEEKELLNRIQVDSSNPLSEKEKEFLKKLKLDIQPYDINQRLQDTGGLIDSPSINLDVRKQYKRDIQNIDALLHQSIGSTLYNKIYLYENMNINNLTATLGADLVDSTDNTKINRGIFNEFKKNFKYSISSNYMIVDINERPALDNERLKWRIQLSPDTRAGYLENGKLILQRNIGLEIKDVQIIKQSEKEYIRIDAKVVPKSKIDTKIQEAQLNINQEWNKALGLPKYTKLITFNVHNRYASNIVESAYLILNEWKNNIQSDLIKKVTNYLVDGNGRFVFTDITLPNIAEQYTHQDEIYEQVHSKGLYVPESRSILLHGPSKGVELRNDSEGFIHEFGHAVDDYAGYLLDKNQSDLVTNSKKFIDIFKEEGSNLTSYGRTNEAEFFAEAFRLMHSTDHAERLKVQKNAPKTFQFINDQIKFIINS
Hits are given with their value; – = inactive; ? = inconclusive; · = no result shown. Cut-off read from the data, not from the text of the source, unless noted: active = inhibition above about 30%; inconclusive = no clear call, values can overlap the other calls; inactive = below that.

SMILES	Bead autofluor	BoNT F protease	BoNT-A LC inh2	BJeLR viability	BH1578 lux ind	Anthrax LF inh2
CC1=C(C(=O)OCc2ccccc2)C(c2ccc(C#N)cc2)NC(=O)N1CCCC(=O)O (stereo not given)	–	–	–	–	–	–
CCCC(=O)N1CCC1(C)C(=O)Nc1scc(C)c1C#N (stereo not given)	–	–	–	·	–	–
Cn1c(NCCN2CCCC2)nc2cc(-c3cccc(C(F)(F)F)c3)sc2c1=O	–	–	–	·	–	–
Cc1ccc(S(=O)(=O)CC2CSc3nc(N)cc(=O)n32)cc1 (stereo not given)	21227	–	?	–	–	–
COc1ccc(Oc2ccc(N/C=C3/CCCC3=O)cc2)cc1	–	–	–	–	–	–
CCN(CC)CCN(C)C(=O)c1[nH]c(C(F)(F)F)nc1-c1ccccc1	–	–	–	·	·	–
CCOC(=O)Cn1c(=O)oc2cc(S(=O)(=O)NC(C)(C)CC)ccc21	–	–	–	–	–	–
COCCOC(=O)c1c(N)n(Cc2ccccc2)c2nc3ccccc3nc12	–	?	–	–	–	–
C[C@H](CO)N1C[C@H](C)[C@@H](CN(C)S(=O)(=O)c2cccs2)OCc2cnnn2CCCC1=O	–	–	–	·	–	–
CN(Cc1ccccc1)c1nccn2ccnc12	–	–	–	·	–	–
CC(C)CCP(=O)(O)c1ccccc1	22957	–	–	·	–	–
O=C(/C=C\c1ccc(-c2ccccc2)o1)c1ccccc1	–	–	66	–	–	–
CCOC(=O)c1cnc(-n2nc(C)cc2C)nc1NC(C)c1ccccc1 (stereo not given)	16140	–	–	–	–	–
CCCn1nnnc1NCc1ccc(F)cc1	–	–	–	–	–	–
C/C(=N\Nc1nc(N)cc(Cl)n1)c1cccc([N+](=O)[O-])c1	22572	–	–	–	–	–
C[C@@H](NC(=O)[C@@H]1CCCN1C(=O)[C@@H]1CCCN1C(=O)c1ccccc1)c1ccccc1	–	–	–	·	·	–
Cc1ccc(S(=O)(=O)c2cc3c(=O)n4ccccc4nc3n(Cc3ccco3)c2=N)cc1	20456	–	?	–	–	–
CCOC(=O)[C@]12CCC=C1N(Cc1ccco1)C(=O)[C@H](CC(=O)NCc1cccc3ccccc13)C2	–	–	–	·	·	–
CCSc1nc(O)c(CC)c(=O)n1C(C)CC (stereo not given)	22314	–	–	–	–	–
O=C(Nc1cccc(Cl)c1)C1=Cc2cc(Cl)ccc2OC1	–	–	–	–	–	–
Cc1ccc(S(=O)(=O)NC2CCC(C(=O)O)CC2)cc1 (stereo not given)	17170	–	–	–	–	–
O=c1ncn(-c2ccc(F)cc2)c2ncccc12	20412	–	?	–	–	–
CCNC(=O)N(C)c1c(CC)nc2ccc(C(=O)N3CCN(S(=O)(=O)CC)CC3)cn12	–	–	–	·	–	–
O=C(CSc1nnc(-c2ccccc2)o1)Nc1ccccc1F	–	–	–	–	–	–
Cc1ccn(CCC(=O)N2CCCC(N3CCN(c4ccccc4C)CC3)C2)n1 (stereo not given)	–	–	–	·	–	–
SMILES	Bead autofluor	BoNT F protease	BoNT-A LC inh2	BJeLR viability	BH1578 lux ind	Anthrax LF inh2
CCCCN1C(=O)C(CC(=O)NCCCCc2ccccc2)CC(C(=O)N2CCCCCC2)=C1C (stereo not given)	–	–	–	·	·	–
CCCS(=O)(=O)NC(=O)C1(C)CCCN(C(=O)c2ccc3c(c2)OCO3)C1 (stereo not given)	–	–	–	·	–	–
O=C(N=Nc1c(O)[nH]c2ccc(Br)cc12)c1ccccc1-n1cccc1	24096	–	–	–	–	–
CCn1cc(C(=O)NCc2ccco2)c(=O)c2cc(S(=O)(=O)N3CCCCCC3)ccc21	21862	–	?	–	–	–
Cc1cc2c3c(c1C)C1(C(=O)N3C(C)(C)CC2C)C(C#N)=C(N)Oc2n[nH]c(C)c21 (stereo not given)	–	–	–	–	–	–
CC1(C(=O)Nc2ccc3ccccc3c2)CCC(=O)N1CCCn1ccnc1 (stereo not given)	–	–	–	·	·	–
CCC(C)[C@H](NC(=O)NCc1ccc(Cl)cc1)C(=O)O (stereo not given in full)	–	–	–	–	–	–
Cc1ccc(NC(=S)NCCN2CCOCC2)cc1C	20237	–	–	–	–	–
CC(C)CNC(=O)CSc1nc(-c2cccs2)cc(C(F)(F)F)n1	–	38	–	–	–	–
CCNC(=O)COC(=O)C1CCC(=O)N(c2ccc(OC)cc2)C1c1ccc(OC)cc1 (stereo not given)	21386	–	–	–	–	–
Cc1cc(=O)[nH]c(SCc2nc3ncccn3c2Br)n1	24282	–	–	–	–	–
CCOc1ccccc1C(=O)NC(C)c1ccc2c(c1)OCO2 (stereo not given)	18046	–	–	–	–	–
CCCCc1c(-c2ccccc2OC)ncn1CCc1ccccc1	–	–	–	·	·	–
Cc1oc(-c2ccccc2F)nc1CN1CCC(C(=O)NCc2cccnc2)CC1	20391	–	–	–	–	–
Cc1cc2c(s1)NC(=O)CN=C2c1cccs1	19677	–	?	–	–	–
COc1ccc(CNC(C)(C)C)cc1Cl	16540	–	–	–	–	–
Cc1ccc([N+](=O)[O-])cc1NC(=O)CCc1ccccc1	–	–	–	–	–	–
Cc1occc1C(=O)N/N=C/c1c[nH]c2ccccc12	22938	–	–	–	–	–
CC1CCCCN1C(=O)c1cc(-c2ccc(Cl)c(Cl)c2)on1 (stereo not given)	22609	–	?	–	–	–
O=C(c1cnc(-c2ccccc2)s1)c1ccc(Cl)cc1Cl	22951	–	?	–	–	–
COc1cc(OC)cc(C(=O)Nc2ccc(C(=O)NCC3CCCO3)cc2)c1 (stereo not given)	–	?	–	–	–	–
O=C(NC(Cc1ccccc1)C(=O)N1CCN(c2ccccc2O)CC1)c1ccccc1 (stereo not given)	–	–	–	·	–	–
[O-][n+]1cc(Cl)cc(Cl)c1	–	–	–	·	–	–
Cc1ccc(CNC(=O)NC2CCCCC2)cc1	–	–	–	–	–	–
CCc1c(O)nc(SCC(=O)c2ccccc2)n(-c2ccccc2)c1=O	–	?	–	–	–	–
CCCCn1c(CCn2nc(C)c(Br)c2C)n[nH]c1=S	23887	–	–	–	–	–
O=C(CN1CCOCC1)Nc1ccc(-c2nc3ccccc3[nH]2)cc1	23886	–	–	–	–	–
O=C(NCc1n[nH]c(=S)n1-c1ccccc1)c1ccco1	19724	–	–	–	–	–
CC1=C(C(=O)N(C(C)C)C(C)C)CC(CC(=O)NC(c2ccccc2)c2ccccc2)C(=O)N1CCC1=CCCCC1 (stereo not given)	–	–	–	·	·	–

Screening data (PubChem)
